Laboratory results from PubChem BioAssay AID1159580 (chemical genetic matrix, 2015).
In all, about 5,500 compounds went through this assay and about 2,000 (36%) were called active. Another 18% or so got no clear call; they are omitted. No stated cut-off is given here; in the data, active means normalized growth mostly below about 0.91 (no sharp cut-off); inconclusive means no clear call, values can overlap the other calls; inactive means mostly above about 0.92. This is one part of the list.

Experiment: chemical genetic growth profiling, strain panel (AID 1159580);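 further: tested at 20 µM; growth read once vehicle control cultures reached saturation at 30 °C; 1 = growth at the plate median or of vehicle wells; lower values mean less growth of the strain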
Settings: S. cerevisiae deletion strains, growth OD

Measured: normalized growth

COc1cc(N)c(Cl)cc1C(=O)NC1CCN(Cc2ccccc2)CC1
inactive: locus YAL013W, strain DEP1, hits give low values 0.997 | locus YAL021C, strain ccr4, hits give low values 1 | locus YAL026C, strain drs2, hits give low values 1 | locus YAL030W, strain snc1, hits give low values 1 | locus YBL061C, strain skt5, hits give low values 0.997 | locus YBR009C, strain hhf1, hits give low values 0.999 | locus YBR021W, strain FUR4, hits give low values 1.07 | locus YBR023C, strain chs3, hits give low values 0.995 | locus YBR171W, strain sec66, hits give low values 0.999 | locus YBR229C, strain ROT2, hits give low values 0.988 | locus YBR231C, strain swc5, hits give low values 1 | locus YBR279W, strain paf1, hits give low values 0.999 | locus YCL011C, strain gbp2, hits give low values 0.994 | locus YCL016C, strain dcc1, hits give low values 1 | locus YCL029C, strain bik1, hits give low values 0.962 | locus YCL061C, strain MRC1, hits give low values 0.984 | locus YCL069W, strain vba3, hits give low values 0.993 | locus YCR088W, strain abp1, hits give low values 0.993 | locus YDL005C, strain med2, hits give low values 0.996 | locus YDL035C, strain GPR1, hits give low values 1 | locus YDL040C, strain nat1, hits give low values 0.992 | locus YDL074C, strain BRE1, hits give low values 0.97 | locus YDL101C, strain DUN1, hits give low values 0.981 | locus YDL134C, strain PPH21, hits give low values 0.999 | locus YDL185W, strain tfp1, hits give low values 0.954 | locus YDL192W, strain arf1, hits give low values 0.992 | locus YDR001C, strain nth1, hits give low values 0.999 | locus YDR069C, strain doa4, hits give low values 0.992 | locus YDR101C, strain arx1, hits give low values 0.982 | locus YDR137W, strain rgp1, hits give low values 1.01 | locus YDR150W, strain NUM1, hits give low values 0.987 | locus YDR159W, strain sac3, hits give low values 1 | locus YDR162C, strain NBP2, hits give low values 0.996 | locus YDR195W, strain ref2 0.986 | locus YDR297W, strain sur2, hits give low values 0.994 | locus YDR318W, strain mcm21, hits give low values 0.981 | locus YDR334W, strain swr1, hits give low values 0.998 | locus YDR335W, strain msn5, hits give low values 0.986 | locus YDR388W, hits give low values 0.993 | locus YDR392W, strain spt3, hits give low values 0.995 | locus YDR502C, strain sam2, hits give low values 1.01 | locus YEL003W, strain gim4, hits give low values 0.999 | locus YEL037C, strain rad23, hits give low values 0.996 | locus YEL061C, strain CIN8 (second series), hits give low values 0.998 | locus YEL061C, strain CIN8, hits give low values 0.995 | locus YER015W, strain faa2, hits give low values 1 | locus YER016W, strain bim1, hits give low values 0.994 | locus YER110C, hits give low values 0.995 | locus YER111C, strain swi4, hits give low values 0.991 | locus YER155C, strain BEM2 (second series), hits give low values 0.988 | locus YER155C, strain BEM2, hits give low values 0.982 | locus YER167W, strain BCK2, hits give low values 0.996 | locus YFR010W, strain ubp6, hits give low values 0.999 | locus YGL078C, strain dbp3, hits give low values 0.996 | locus YGL086W, strain mad1, hits give low values 1 | locus YGL167C, strain pmr1, hits give low values 1 | locus YGL173C, strain kem1, hits give low values 0.998 | locus YGL227W, strain vid30, hits give low values 0.998 | locus YGL240W, strain doc1, hits give low values 0.997 | locus YGL248W, strain PDE1, hits give low values 1 | locus YGL253W, strain hxk2, hits give low values 0.992 | locus YGR078C, strain PAC10, hits give low values 0.982 | locus YGR135W, strain pre9, hits give low values 0.998 | locus YGR229C, strain SMI1, hits give low values 1.02 | locus YGR252W, strain gcn5, hits give low values 1.15 | locus YHR013C, strain ard1, hits give low values 0.996 | locus YHR027C, strain rpn1, hits give low values 1 | locus YHR030C, strain SLT2, hits give low values 0.996 | locus YHR079C, strain IRE1 (second series), hits give low values 0.977 | locus YHR094C, strain hxt1, hits give low values 0.974 | locus YHR129C, strain ARP1, hits give low values 0.993 | locus YHR142W, strain chs7, hits give low values 0.993 | locus YHR200W, strain rpn10, hits give low values 0.989 | locus YIL066C, strain RNR3, hits give low values 0.98 | locus YIL073C, strain SPO22, hits give low values 0.997 | locus YIL125W, strain kgd1, hits give low values 0.997 | locus YIR030C, strain dcg1, hits give low values 0.988 | locus YJL092W, strain hpr5, hits give low values 0.987 | locus YJL095W, strain BCK1 (second series), hits give low values 0.998 | locus YJL095W, strain BCK1, hits give low values 0.999 | locus YJL115W, strain asf1, hits give low values 0.987 | locus YJL129C, strain trk1, hits give low values 0.992 | locus YJL134W, strain LCB3, hits give low values 0.998 | locus YJL154C, strain vps35, hits give low values 1 | locus YJL164C, strain tpk1, hits give low values 1 | locus YJL166W, strain qcr8, hits give low values 0.996 | locus YJL168C, strain set2, hits give low values 0.99 | locus YJL187C, strain SWE1 (second series), hits give low values 0.966 | locus YJL187C, strain SWE1, hits give low values 0.99
